Each structure is given as a SMILES string. Where “and” joins values, the source holds several entries; their conditions need not be identical. Identical values can stand only once. About 2,600 (0.6%) of roughly 430,000 compounds were called active. The full list was thinned out, with actives kept by preference. A number with no mark means an inactive call. Cut-off read from the data, not from the text of the source: active = inhibition mostly above about 37% (no sharp cut-off); inactive = mostly below about 20%.

The experiment concerns PriA–SSB C-terminal tail interaction (Klebsiella pneumoniae). The experiment can be described thus: inhibitors of Klebsiella pneumoniae PriA binding to SSB C-terminal tail, primary screen, biochemical, AlphaScreen (AID 1272365).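 Note: plate controls were negative control peptide for no effect and reference peptide for full effect.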 To be noted: AlphaScreen SSBct-PriA binding, biotinylated peptide; at 33 µM, hits give high values. For orientation: Bead proximity is the source of the signal in Alpha formats.
What is called inhibition is the change of the read-out against control, counted positive when it falls. With `O=S(=O)(NCc1cc(C2CC2)n(C2CCCC2)n1)c1ccc(Br)s1`, the inhibition is -11%. For `Cn1cccc1CN(Cc1cccs1)C(=O)c1ccccc1S(=O)(=O)C(F)F`, the inhibition is 20%. Regarding `COc1cc(NC(=O)CSc2nccn3nc(-c4ccc(Cl)cc4)cc23)cc(OC)c1`, the inhibition is 3%. For `Cc1ccc(NC(=O)C2CCCN2S(=O)(=O)c2cccc3cccnc23)c(C)c1` (stereo not given), the inhibition was -5.79%.

For `COc1ccc(NC(=O)COC(=O)Cn2c(C)nc3ccccc32)cc1OC`, the inhibition is -8.33%. Take `COc1ccc(NC(=O)CCSc2ccc(C)cc2)c([N+](=O)[O-])c1`: the inhibition was 62% (active).

For `COc1ccc2nc(N(CCN3CCOCC3)C(=O)c3ccccc3S(C)(=O)=O)sc2c1`, the inhibition was 0%. The same measure for `O=C(NCCn1nc(C(F)(F)F)c2c1CCCC2)c1c(F)cccc1Cl`: -4%; for `Cc1ccc2c(c1)C1CN(C)CCC1N2S(=O)(=O)c1cccc(F)c1` (stereo not given): 39.2% (active). For `Cc1ccc2c(CC(=O)NCc3ccccc3Cl)cc(=O)oc2c1`, the inhibition was -3%.

In the case of `CC1(C)C(=O)NCCN1C(=O)Cc1ccc2c(c1)OCO2`, the inhibition was -2% and -8%. On to `O=C(NCc1ccc2c(c1)OCO2)C(=O)NC[C@H](O)c1cccc2ccccc12`, for which the inhibition is -1%. Take `O=C(c1ccc(-n2cccc2)cc1)N1CCC[C@H](Cc2nc(-c3ccsc3)no2)C1`: the inhibition is 31% (active). Turning to `CC(C)CS(=O)(=O)C1CN(C(=O)c2ccc3nsnc3c2)C1`, the inhibition was -14%. As to `O=C(COC(=O)c1cccc(I)c1)c1ccc(-n2nncc2-c2ccccc2)cc1`, the inhibition is -4%. In the case of `COc1cc(/C=C2\Oc3cc(OCC(=O)O)ccc3C2=O)cc(OC)c1OC`, the inhibition is -2%. For `O=C(CN1C(=O)C2C3C=CC(C3)C2C1=O)Nc1nc(-c2ccccn2)cs1` (stereo not given), the inhibition is 84.8% (active).

Turning to `CN(C)C(CNC(=O)Nc1ccc2c(c1)OCO2)c1ccsc1` (stereo not given), the inhibition was -7%. On to `CC(=O)N1N=C(c2ccncc2)OC1(Cc1ccccc1)Cc1ccccc1`, for which the inhibition was -8.22%. The same measure for `COc1ccc(Br)c(C(=O)NCCCc2cnoc2)c1`: 4%.

In the case of `CCn1cc(NC(=O)N2CCc3ccccc32)c2ccccc21`, the inhibition is 40% (active).

Turning to `O=C(c1cc(Cl)sc1Cl)N(CC1CCCO1)c1nc2c(F)cc(F)cc2s1` (stereo not given), the inhibition was -20%. Consider `CCOC(=O)c1c(C)n(-c2ccc(C)cc2)c2ccc(OCC(O)CNCc3ccco3)cc12` (stereo not given), for which the inhibition was 69% (active). The same measure for `CC(Cc1cccs1)NC(=O)Cc1ccccc1Cl` (stereo not given): -11%. As for `Cn1nc2cc(Br)ccc2c1C(=O)N1CCc2ncncc2C1`, the inhibition is 1%. For the compound `Cc1ccc(-n2ncc3c(=O)[nH]c(-n4nc(C)cc4NC(=O)Cc4ccccc4)nc32)cc1`, the inhibition is -5%. For the compound `COc1ccc(-c2cc(C3CCN(c4ncccc4[N+](=O)[O-])CC3)[nH]n2)cc1`, the inhibition is 47.3% (active). The figure for `Cc1cc(NC(=O)C(=O)NCc2cccnc2)ccc1N1CCCC1=O` is 0%. On to `COc1ccccc1NC(=O)CC(C)=NNC(=O)c1ccccn1`, for which the inhibition is -3.2%. For `Cn1nc(CNS(=O)(=O)C2CC2)cc1-c1ccco1`, the inhibition is -8%. Take `Cc1ccccc1-c1nc(CSc2nc(C)c(Cc3ccccc3)c(=O)[nH]2)c(C)o1`: the inhibition was 7%.

For `O=C(CCN1C(=O)C2C3C=CC(C3)C2C1=O)Nc1ccccc1F` (stereo not given), the inhibition was -14.1%. Take `O=C(COc1ccc(F)cc1)Nc1ccc2c(c1)N(C(=O)c1ccco1)CC2`: the inhibition was 0%. Regarding `CCCCOc1ccc(C(=O)Nc2ccc3c(c2)C(=O)N(C)C3=O)cc1`, the inhibition was -4%. Turning to `O=C(c1cccc(Oc2ncccn2)c1)N1CCCC1`, the inhibition is -8%. As for `O=C(c1ccccc1)c1sc(NC(=O)c2cc(-c3ccccc3)nc3ccccc23)nc1-c1ccccc1`, the inhibition was 10%. Take `O=C(Nc1cnc(N2CCN(c3ccccc3)CC2)nc1)c1c(F)cccc1F`: the inhibition was -6%.

For `O=C(Nc1cnc(-n2ccnc2)nc1)c1ccccc1Cl`, the inhibition is -6%.

Consider `COc1cc(NC(=O)NCCc2ccc3c(c2)CCCN3C)cc(OC)c1`, for which the inhibition was 63% (active). On to `Cc1cc(-c2nnc(NC(=O)Cc3ccccc3)o2)n(C)n1`, for which the inhibition was 14%.

Regarding `COc1cc(NC(=O)CSc2ccc(-c3cccnc3)nn2)cc(OC)c1`, the inhibition is 6.7%. As to `CC1CCN(C(=O)Cn2c(-c3ccncc3)nc3ccccc32)CC1`, the inhibition is 4%.

For `CC(CCC(C)C)=NNc1ccc(S(N)(=O)=O)cc1[N+](=O)[O-]`, the inhibition was 42.4% (active). As to `CC(C)c1cc(=O)n(CC(=O)Nc2ccccc2C#N)cn1`, the inhibition is -2%. The same measure for `CC(C)NC(=O)c1ccccc1Nc1c([N+](=O)[O-])cc(C(F)(F)F)cc1[N+](=O)[O-]`: 56% (active); for `O=C(Nc1nc2c(s1)C(=O)NCCC2)c1ccc2noc(-c3ccccc3)c2c1`: -3%.

For the compound `COc1ccc(-n2nnc(C(=O)OCc3ccccc3C)c2C)cc1`, the inhibition is -5%. Turning to `O=C(CSc1ccc(-c2ccc(-n3cccn3)cc2)nn1)Nc1ccc([N+](=O)[O-])cc1`, the inhibition is -0.41%. The same measure for `Cc1nn(-c2ccc(Nc3ccc(NC(=O)COc4ccccc4)cc3)nn2)c(C)c1C`: -7%; for `N#Cc1nc(-c2cccc3ccccc23)oc1N`: -28.7%; for `Cc1ccc(NC(=O)CSc2cccc3cccnc23)c(C)c1`: 79.3% (active). Regarding `N#C/C(=C\N1CCC(C(N)=O)CC1)C(=O)NCCc1ccccc1`, the inhibition was -13%. With `CC(C)c1ccc(/C=C2\CC/C(=C\C=NN(C)C)C2=O)cc1`, the inhibition is 5.12%. `CN(C)CCN(C(=O)CCOc1ccccc1)c1nc2cc3c(cc2s1)OCO3`: the inhibition was 7%. For the compound `O=CN1CCN(C(=O)c2ccc(Br)o2)CC1`, the inhibition is -5.54%. For `COc1ccc(N2CCn3c(SCC(=O)Nc4ccc(OC)cc4OC)nnc32)cc1`, the inhibition is -12%. As to `O=C(NCCCn1ccnc1)c1cc2c(s1)CCCC2`, the inhibition is 44.7% (active).

Regarding `O=C(Nc1ccccc1-c1ccc(=O)[nH]n1)c1ccncc1`, the inhibition was -12%. The figure for `O=C(Nc1nc(-c2cc([N+](=O)[O-])cs2)cs1)C1CC1` is 16%; for `Cc1ccccc1OCC(=O)NCCCS(=O)(=O)N1CCc2ccccc2C1` it is -9%.
